Lassa entry inh: Lassa virus entry inhibition. Lassa virus pseudotype entry inhibition, cell reporter. Potency, µM (doses to about 37.9 µM), for inactives: at the top dose activity change, negative = inhibition, most hits filed as inhibitors. 300,000 compounds, 1.2% hits; calls by dose curve; tested in HEK293 cells; further: potency means the concentration at half of the fitted maximal effect; nearly all actives have a fitted effect of over 50% in size
HCV inh: blocks hepatitis C virus; Huh7.5.1 HCVcc-Cre infection, luciferase reporter, 44 h; 340,000 compounds, 3.4% hits; Potency, µM (series often up to 41.8 µM), for the others: at the highest dose activity change, negative = inhibition, usual class: inhibitors; further: potency means the concentration at half of the fitted maximal effect
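Seed cells (1,000/well) for 4 h; treat with compound and infect with HCVcc-Cre, moi about 0.5. Incubate 44 h, then detect luciferase activity.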
Pf growth 48h: inhibits P. falciparum growth in the first generation, 48 h; P. falciparum luciferase growth in erythrocytes, 48 h; Potency, µM (top dose mostly 28.7 µM), without a hit: at the top dose activity change, negative = inhibition, actives largely listed as inhibitors; 310,000 compounds, 5.9% hits; AID 504832; further: potency means the concentration at half of the fitted maximal effect
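Firefly luciferase activity from engineered P. falciparum reports growth; inhibitors lower the luminescent signal. Cultures contained 2% hematocrit erythrocytes at 0.1% final parasitemia.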
HCMV inh: inhibitors of human cytomegalovirus; HFF cells, HCMV-luciferase reporter, 72 h; stronger effect = lower value; activity change, negative = inhibition, % at 57.5 µM; 410,000 compounds, 4.5% hits; AID 1259415; in the data active means activity change below about -60%; inconclusive means no clear call, values can overlap the other calls; inactive means above about -39%
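HFF cells seeded 16 h at 37C, treated with compounds, infected with luciferase-reporter HCMV at MOI 1 PFU/cell; luciferase read at 72 h post infection, normalized to buffer-only and Salinomycin controls.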
Pf growth 96h: inhibits malaria parasite growth, 96 h. 320,000 compounds, 6.9% hits. P. falciparum luciferase reporter growth, 96 h. Potency, µM (top dose mostly 28.7 µM), inactives show top-dose activity change, negative = inhibition, usual class: inhibitors; further: potency means the concentration at half of the fitted maximal effect
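96 h incubation, 37 C, 5% CO2, of luciferase-reporter P. falciparum-infected RBCs (2% hematocrit, 0.05% parasitemia final) with test compounds; endpoint luminescence.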
MARV entry inh: inhibitors of Marburg virus binding or cell entry; AID 540276; Marburg virus pseudotyped entry inhibition, cell reporter; 300,000 compounds, 1.8% hits; Potency, µM (doses to about 37.8 µM), without a hit: at the top dose activity change, negative = inhibition, hits mostly inhibitors; calls by dose curve; tested in HEK293 cells; further: potency means the concentration at half of the fitted maximal effect
Active calls of the source: *; ? = inconclusive; . = no result given; ! = not active in a repeat; [ ] = remark or other dose. In the library only some 14% were active in any assay of this set; here they are far more common. Unless noted, the call rests on the fitted dose curve; in most records, active means well fitted inhibition curve with a large enough effect; inconclusive means small, poorly fitted or top-dose-only effect, or another doubt; inactive means no such curve, though single readings can be large or run the other way. On the % scale 0 is the no-effect control and ±100 the full control effect.

SMILES	Lassa entry inh	HCV inh	Pf growth 48h	HCMV inh	Pf growth 96h	MARV entry inh
CCOc1ccc(NC(=O)CCCn2nc(C)c3c(C)n(-c4ccccc4)nc3c2=O)cc1	.	-11.0%	?	-1.7	11.7µM*	.
CCCn1c2ccccc2c2nnc(SCc3[nH]c(=O)[nH]c3C(=O)CCCCC(=O)OCC)nc21	-19.5%	-25.8%	?	?	10.4µM*	?
O=C(OCCOCCN=C1NS(=O)(=O)c2ccccc21)c1ccc(F)cc1	27.8%[46.1 µM]	-8.9%	10.4%	-13.3	14.2%	21.1%[46.1 µM]
COc1ccc(N2CCN(CCCNC(=O)c3sc4ncccc4c3-n3cccc3)CC2)cc1	-7.5%[46.1 µM]	.	.	-8.2	.	.
COc1ccc(Cl)cc1NC(=O)C1CCCN(c2ncnc3onc(C)c23)C1 (stereo not drawn)	-15.9%[46.1 µM]	.	.	-76.7*	.	.
O=S(=O)(Nc1cccc(-c2ccc(N3CCCC3)nn2)c1)c1ccccc1C(F)(F)F	17.3%[46.1 µM]	.	.	7.1	.	.
CC(=O)Nc1sc2c(c1CN1CCN(c3ccc(F)cc3)CC1)CCCC2	?	?	.	1.2	9.28µM*	10µM*
Nc1c2c(nc3ccn(Cc4ccccc4)c(=O)c13)CCC2	20.1%	-7.0%	.	-39.2	2.94µM*	?
O=C(COC(=O)CNC(=O)c1ccc(Cl)c([N+](=O)[O-])c1)NCC1CCCO1 (stereo not drawn)	.	6.3%	-13.5%	-14.3	10.4%	.
CCNC(=O)N1CCN(CCCC(c2ccc(F)cc2)c2ccc(F)cc2)CC1	?	?	1.47µM*	-78.8*	1.65µM*	10µM*
O=C1CCC[C@@H]2Cc3nc4ccc(Cl)cc4cc3[C@@H]3CCN1[C@H]23	.	-15.7%	.	-2.4	.	.
CN1C2CCC1/C(=C\c1ccccc1)C(=O)/C2=C\c1ccccc1	?	12.6µM*	1.04µM*	-66.1*	?	14.6µM*
Clc1ccc(Oc2nc3ccccc3n3cccc23)cc1	-0.5%	?	16.0%	8.5	58.0%	-6.2%
CC1CCN(c2ccc(NC(=O)Cc3ccccc3)cc2)CC1	19.7%[46.1 µM]	5.8%	18.7%	-2.8	?	-0.1%[46.1 µM]
CCCCCCCCC(c1nc2ccccc2[nH]1)N1CCN=C(c2ccccc2)C1=O (stereo not drawn)	.	.	.	-3.5	.	.
Cc1ccc(N2CCN(c3nc4ccccc4n4nnnc34)CC2)c(C)c1	28.3%[46.1 µM]	.	.	-27.9	.	10.0%[46.1 µM]
O=C(CSc1nc(-c2ccccc2F)nc2cc(=O)[nH]n12)Nc1cccc(C(F)(F)F)c1	5.4%[46.1 µM]	.	.	-14.2	.	.
CCCn1nc(NC(=O)c2cccs2)c2cc3ccccc3nc21	?	11.2µM*	?	2.5	?	?
COc1ccc(C(=O)Nc2cc(C(F)(F)F)ccc2-n2cncn2)cc1	-1.3%	?	.	20.6	?	0.8%
O=C1C=CC(=O)N1CCCCCCN1C(=O)C=CC1=O	?	?	8.9%	-101.6*	?	?
CCn1c(/C=C2\C(=O)N(C(C)C)c3ccccc32)nc2ccccc2c1=O	.	?	3.7µM*	0.0	?	.
CCN(CC)c1ccc(S(=O)(=O)N2CCOCC2)cc1NC(=O)COC(=O)/C=C/c1ccco1	.	-21.7%	.	-11.3	.	.
Cc1cc(C)n2c(nc3ccccc32)c1C(=O)NN	-11.7%[46.1 µM]	3.8%	-11.1%	-33.9	?	-2.0%[46.1 µM]
Cc1cccc(-c2noc(-c3ccc(N4CCN(C)CC4)c([N+](=O)[O-])c3)n2)c1	-22.5%[46.1 µM]	.	.	-77.7*	.	-2.5%[46.1 µM]
C[C@H]1CN=C(N(C)C)N1CCC1CCCC1	.	-58.3%	?	9.4	?	.
SMILES	Lassa entry inh	HCV inh	Pf growth 48h	HCMV inh	Pf growth 96h	MARV entry inh
O=C(CC[C@H]1O[C@@H](n2cnc3c(NC(=O)c4ccccc4)ncnc32)[C@H](O)[C@@H]1O)NCc1ccc(OC(F)(F)F)cc1	.	.	.	-1.4	.	.
Cc1onc(-c2c(Cl)cccc2Cl)c1C(=O)N/N=C(\N)COc1ccc(Cl)cc1	-1.9%	2.82µM*	2.33µM*	-78.1*	?	?
COc1ccc(CC(=O)Nc2nc(C)cs2)cc1OC	-1.1%	?	6.7%	-69.9*	11.7µM*	?
COC(=O)[C@@]12C[C@@H](CC(=O)N3CCN(C(=O)C4CC4)CC3)C(=O)N(Cc3cccc4ccccc34)C1=CCC(C)(C)C2	.	.	.	15.0	.	.
Cc1c(Cl)cccc1Nc1nc(N)nc(CN2CCc3ccccc3C2)n1	-4.0%	?	9.28µM*	-22.3	.	-7.3%
CCOc1ccc(NC(=O)CN(C)C(=O)CC2CCCCC2)cc1OCC	.	?	?	-68.0*	?	.
CCCCn1nc(C(=O)Nc2cc(C(F)(F)F)ccc2N2CCOCC2)ccc1=O	.	?	11.7µM*	-7.9	?	.
COc1ccc(CNC(=O)C2Cc3c(-c4ccc5c(c4)OCO5)ccnc3O2)cc1OC (stereo not drawn)	.	.	.	-26.7	.	.
O=C(Nc1ccc2c(c1)CN(Cc1ccc(CO)o1)CC2)c1ccc(C(F)(F)F)cc1	?	11.2µM*	?	?	65.8%	?
COc1ccc(C(c2nnnn2Cc2ccccc2)N2CCN(C(=O)c3ccco3)CC2)cc1 (stereo not drawn)	?	-5.4%	?	28.1	.	8.3%
CC1Cc2cc(S(=O)(=O)NCc3ccccc3)ccc2N1C(=O)C1CC1 (stereo not drawn)	.	?	25.6%	-10.4	?	.
COc1ccc(C2CC=C(C(C)=O)CN2S(=O)(=O)c2ccccc2)cc1 (stereo not drawn)	.	.	.	-4.9	.	.
Cc1ccc(SCC(=O)Nc2ccccc2C(=O)N2CCOCC2)cc1	-3.3%	19.2%	-18.8%	-70.9*	-44.9%	?
CC1(C)Cc2c(C#N)c(OCC(=O)c3ccc(Cl)cc3)nc(-c3ccco3)c2CO1	8.7%	2.5%	?	7.6	?	16.2%
CCN1C(=O)[C@@H]2[C@H](C1=O)[C@@H]1C(=O)Nc3ccccc3C(=O)N1[C@@H]2c1ccc(Br)cc1	.	8.8%	?	-21.5	?	.
O=C(N/C(=C/c1cccc(Br)c1)C(=O)N1CCOCC1)c1ccco1	.	.	.	1.3	.	.
COc1ccc(NC(=O)c2ccc(S(=O)(=O)N(C)c3ccccc3)cc2)cn1	.	?	?	-61.6*	?	.
COc1cc(OC)c2c(-c3cccc(-c4sccc4C(C)=O)c3)cc(=O)oc2c1	.	3.16µM*	.	-78.6*	.	.
FC(F)(F)c1ccccc1CN1CCCC(N2CCN(c3ccccc3)CC2)C1 (stereo not drawn)	.	8.6%	-3.1%	-60.9*	-28.7%	.
CC(C)CCC(CCNCc1ccccn1)c1ccc2c(c1)OCO2 (stereo not drawn)	.	-17.2%	?	26.8	10.4µM*	.
COc1cc(CNC(C)c2ccccc2)c(Br)cc1OCC(N)=O (stereo not drawn)	1.0%	-7.0%	.	9.8	8.28µM*	2.8%
Cc1cccc(N2CCN(C(=O)Cn3cnc4sc(C)c(S(=O)(=O)N5CCN(c6ncccn6)CC5)c4c3=O)CC2C)c1 (stereo not drawn)	?	.	.	-8.3	.	?
CC(C)n1nnc(-c2ccc(OCc3ccccc3F)cc2)n1	.	10.8%	29.1%	135.1	8.28µM*	.
Cc1ccccc1S(=O)(=O)c1cc(C#N)c(=O)[nH]c1N	7.2%[46.1 µM]	16.5%	7.6%	-27.6	12.4%	1.4%[46.1 µM]
Cc1ccc(C(OCC(C)(C)C[N+](C)(C)C)c2ccccc2)cc1 (stereo not drawn)	-28.0%[46.1 µM]	-7.8%	1.31µM*	-32.5	?	?

Screening results: PubChem, National Center for Advancing Translational Sciences (NCATS)
